# Source: PubChem BioAssay AID463173 (ICCB-Longwood Screening Facility, Harvard Medical School, 2010)
# Hit rate of the full screen: of about 52,000 compounds, about 1,700 (3.3%) were called active. The sample as a whole holds a higher share of actives than the screen did. A number with no mark means an inactive call. Rule as the data show it: active = survival mostly below about 52% (no sharp cut-off); inactive = mostly above about 56%.
# System: Wild type
# Experiment: S. aureus survival, RN4220 and DeltatarO strains – OD600, teichoic acid synthesis inhibitors, primary screen (AID 463173)
# Settings: S. aureus RN4220 wild type/DeltatarO growth, OD600, 18 h, hits give low values, screened at 18.75 µg/mL (by protocol)
row,SMILES,survival
1,Cc1ccccc1Nc1c(-c2ccsc2)nc2c(C)cccn12,0% (active)
2,Cc1ccc(CCNC(=O)c2sc3ncccc3c2-n2c(C)ccc2C)cc1,75%
3,Cc1cc2c(cc1NS(=O)(=O)c1ccc(Br)cc1)n(C)c(=O)c(=O)n2C,129%
4,CCOc1ccc(-n2c(SCc3ccc(C(=O)OC)o3)nc3c([nH]c4ccccc43)c2=O)cc1,82%
5,Cc1ccc(C)c(Cn2c(C(C)NC(=O)c3ccccc3)nc3ccccc32)c1 (stereo unspecified),88%
6,Cc1ccccc1CN1C(=O)C(O)(CC(=O)c2cccc(Br)c2)c2ccccc21 (stereo unspecified),10% (active)
7,CC(C)c1ccc(NC(=O)CSC2=Nc3ccccc3C3=NC(CC(=O)NCc4ccc(F)cc4)C(=O)N23)cc1 (stereo unspecified),73%
8,CCN(Cc1ccccc1)c1ncnc2c1cnn2-c1ccc(F)cc1,55%
9,CCC(C(=O)NCc1cc(OC)ccc1OC)n1nc(C)c2sc3ccccc3c2c1=O (stereo unspecified),87%
10,COc1cccc(OCc2nc3ccccc3n2Cc2ccccc2)c1,86%
11,CCCN1C(=O)C(O)(CC(=O)c2ccc(C(C)C)cc2)c2ccccc21 (stereo unspecified),129%
12,COc1ccc(-c2cc(C(F)(F)F)nc(NCc3ccccc3)n2)cc1OC,66%
13,CC(=O)c1cccc(NC(=O)[C@H](Cc2ccccc2)N2Cc3ccccc3C2=O)c1,81%
14,Cc1nn(C(=O)c2ccc(Cl)cc2)c(C)c1Sc1ccc(Cl)cc1,40%
15,Cc1ccccc1C(=O)Nc1sc2c(c1C(=O)O)CCC(C(C)(C)C)C2 (stereo unspecified),6% (active)
16,CCN(C(=O)Cn1c(C(=O)OC)cc2oc3ccccc3c21)c1cccc(C)c1,24% (active)
17,CCOc1ccc(-c2c(C)nn3c(C)c(C(=O)NCC(C)c4ccccc4)cnc23)cc1OCC (stereo unspecified),72%
18,COc1nc(-c2ccc(C)cc2)ccc1-c1noc(-c2ccc(C(C)(C)C)cc2)n1,32%
19,CCN(CC)CCNC(=O)c1[nH]c2ccccc2c1Sc1ccc(Cl)cc1,42%
20,Cc1nc2sc(C(=O)NCc3ccc(Cl)cc3)c(NC(=O)c3ccccc3)c2c(C)c1C,86%
21,O=C(NCCO)c1ccc2[nH]c3c(c2c1)CCCC3,102%
22,Cc1ccc(C(=O)Nc2cccc3cccnc23)cc1Cl,75%
23,Cc1ccc(C(C)C)c(OCC(=O)Nc2ccc(C(=O)OC3CCCCC3)cc2)c1,6% (active)

row,SMILES,survival
1,O=C1N(Cc2ccccc2)c2ccc(Cl)cc2C1(O)c1c[nH]c2ccccc12 (stereo unspecified),53%
2,COc1cccc(CNC(=O)c2ccc3c(c2)c(C)c(C)n3Cc2ccccc2)c1,72%
3,Cc1ccc(Cn2c(-c3ccccc3)nc3ccccc32)cc1,8% (active)
4,O=C(NCc1ccc2c(c1)OCO2)C1CCN(c2ccc(S(=O)(=O)N3CCCC3)cc2)CC1,101%
5,Cc1ccc(OCC(=O)Nc2ccc3nc(SCC(=O)N4CCCC4)sc3c2)cc1,91%
6,c1coc(-c2nc3ccccn3c2Nc2ccc3c(c2)OCCO3)c1,70%
7,Cc1cccc(Cc2c(C)nc3nc(SCc4ccccc4F)nn3c2C)c1,91%
8,COc1cc(NC(=O)C2CCN(c3cnc4ccccc4n3)CC2)cc(OC)c1OC,-6% (active)
9,CN(C)c1cc(Nc2ccc(Cl)cc2)c2c3c(onc13)-c1ccccc1C2=O,96%
10,CC(C)c1ccc2oc(-c3ccc(NC(=O)c4cc5ccccc5o4)cc3)nc2c1,61%
11,Cc1ccc2nc(NC(=O)CSc3nccn3Cc3ccc(Cl)cc3)sc2c1,72%
12,Cc1cccc(CS(=O)(=O)c2ncc(Cl)c(C(=O)NCc3ccccc3)n2)c1,27%
13,Cc1cccc(-c2nc(CCNC(=O)c3ccco3)cs2)c1,-6% (active)
14,O=S(=O)(c1ccc(Nc2ccc(-c3ccccc3)nn2)cc1)N1CCCC1,104%
15,O=C(O)c1ccc(-c2ccc(/C=N/N3C(=O)C4C(C3=O)C3C=CC4C34CC4)o2)cc1 (stereo unspecified),110%
16,COc1ccc(NC(=O)c2ccco2)cc1NC(=O)c1ccc(C)c(C)c1,69%
17,COc1cccc(NC(=O)NCc2ccc3c(c2)CCN3C(=O)c2ccccc2)c1,64%
18,COc1ccc(C(=O)NCc2ccc3c(c2)CCN3C(=O)c2ccccc2)cc1,82%
19,O=C(NCCc1ccc(Cl)cc1)C(=O)NCC(c1ccco1)S(=O)(=O)c1cccs1 (stereo unspecified),-3% (active)
20,Cc1cccc(-c2nc3ccccc3n3c(-c4ccccc4)c4c(=O)n(C)c(=O)n(C)c4c23)c1,121%
21,COc1ccc(N2CCN(S(=O)(=O)c3cc(Br)cc4c3N(C(=O)C3CC3)CC4)CC2)cc1,90%
22,CCOCCc1nn2c(=O)cc(COC(=O)c3ccc(NC(=O)C(C)(C)C)cc3)nc2s1,77%
23,COC(=O)C(C)Sc1nc2c([nH]c3ccccc32)c(=O)n1-c1ccc(OC)cc1 (stereo unspecified),75%

row,SMILES,survival
1,CCOc1ccc2ncc3c(-c4cccc(OC)c4)nn(-c4ccccc4)c3c2c1,125%
2,CSc1ccc(-c2nc3cc(C)ccn3c2Nc2ccc(C)cc2)cc1,87%
3,Oc1ccccc1-c1nnc(SCc2ccccc2)o1,103%
4,CCN(C(=O)c1cc2c(s1)-c1c(C)cccc1OC2)c1ccccc1F,96%
5,CC(=O)N1CCc2cc(S(=O)(=O)NC(CC(C)C)C(=O)NCCc3cccc(C)c3)ccc21 (stereo unspecified),76%
6,CCOc1ccc(-n2nc(CO)c(C(=O)NCC(C)O)n2)cc1 (stereo unspecified),81%
7,Cc1ccc2nc(COc3ccccc3NC(=O)C(C)(C)C)cc(=O)n2c1,66%
8,O=C(CSc1c2c(nc3cc(Cl)ccc13)CCCC2)N1CCN(c2ccccc2)CC1,44%
9,CCOC(=O)c1c(-c2ccccc2)csc1NC(=O)c1cc(-c2ccc(Cl)cc2)on1,85%
10,COC(=O)c1sccc1S(=O)(=O)N(CC(=O)Nc1c(C)cccc1C)c1ccc(C)c(C)c1,78%
11,CC(C)CC(=O)Nc1ccc(C(=O)OCc2cc(=O)n3nc(C(C)C)sc3n2)cc1,138%
12,COc1ccc(CNC(=O)c2ccc(CS(=O)(=O)c3ccccc3OC)o2)cc1,76%
13,CCOC(=O)c1[nH]c(C)c(CCC(=O)Nc2c(C)cc(C)cc2C)c1C,127%
14,COc1ccc(-c2nc(CSCC(=O)N3CCN(c4cccc(C)c4C)CC3)c(C)o2)cc1OC,22%
15,COC(=O)c1ccccc1NC(=O)c1cc(-c2ccc(Cl)cc2)on1,71%
16,Cc1ccc(Cl)cc1N1CCN(C(=O)CCCn2c(=O)[nH]c3ccc(Br)cc3c2=O)CC1,21%
17,CCn1nnc2cc(C(=O)Nc3ccc(C)c(Cl)c3)ccc21,53%
18,COc1ccc(CNC(=O)c2ccc3c(c2)N(Cc2ccc(C)cc2)CCS3)cc1,93%
19,Cn1c(=O)n(C)c2cc(N3CCOCC3)c(NC(=O)c3ccc(C(C)(C)C)cc3)cc21,75%
20,O=C(Nc1cc(C(F)(F)F)ccc1Cl)c1cnn(-c2ccccc2)c1-n1cccc1,-3% (active)
21,Cc1cc2nsnc2c(S(=O)(=O)NCC(=O)O)c1C,99%
22,COC(=O)c1c(NC(=O)CCCOc2cccc(C)c2)sc2c1C(C(=O)OC)CC2 (stereo unspecified),-3% (active)
23,CC(C)(C)n1cnc2cc(NCc3ccccc3Cl)ccc21,8% (active)

row,SMILES,survival
1,COCCCNC(=O)c1ccc(CSc2nc3cccnc3n2Cc2ccc(OC)cc2)cc1,94%
2,Cc1ccc(-c2nn3c(-c4ccccc4C)nnc3c3ccccc23)cc1,51%
3,COc1ccccc1N1CCN(C(=O)Cc2c(C(=O)O)c(C)cn2C)CC1,-6% (active)
4,Cn1cc(-c2cc3n(n2)CCC(=O)N3CCCC(=O)Nc2ccccc2Cl)c2ccccc21,-6% (active)
5,O=C(c1ccco1)c1cn(CCOc2ccc(Cl)cc2)c2ccccc12,68%
6,O=C(c1cnc2c(c1)COc1ccccc1-2)c1ccccc1O,5% (active)
7,O=C(CSc1nnc(NC(=O)Nc2ccccc2)s1)Nc1cccc(F)c1,75%
8,CCOC(=O)c1c(NC(=O)CCCOc2ccc(C(C)(C)C)cc2)sc2c1CCC2,7% (active)
9,CCn1cc(/C=C(\NC(=O)c2ccccc2Cl)C(=O)NCCCn2ccnc2)c2ccccc21,121%
10,O=S(=O)(Nc1ccc(O)c(Sc2nc3ccccc3s2)c1)c1cc(Cl)ccc1Cl,0% (active)
11,C#CC(C)(CC)NC(=O)Cn1nnc(-c2ccc(OCc3ccccc3Cl)cc2)n1 (stereo unspecified),74%
12,Cc1ccc2c(c1)c1c3n2CCN(C(=O)c2cccc(C(F)(F)F)c2)C3CCC1 (stereo unspecified),5% (active)
13,CCOc1cccc2cc(-c3cn4c(n3)sc3ccccc34)c(=O)oc12,64%
14,O=c1[nH]c2ccc(NCc3ccc(-c4ccc(Cl)cc4)o3)cc2[nH]1,111%
15,CCOc1ccccc1Nc1ncnc2c1cnn2-c1ccc(C)cc1,76%
16,COc1cc(NC(=O)CNC(=O)Cn2ccc3ccccc3c2=O)cc(OC)c1OC,130%
17,Cc1ccccc1SCC(=O)O,106%
18,COc1ccccc1CNC(=O)Cn1cc2c(n1)-c1c(oc(C(=O)N3CCOCC3)c1C)CC2,84%
19,Cc1ccc(C)c(N2CCN(S(=O)(=O)c3ccc(F)c(C(=O)Nc4ccc(Cl)cc4Cl)c3)CC2)c1,80%
20,Cc1ccc(-n2ncc(C(=O)NCCCN3CCN(c4cccc(Cl)c4)CC3)c2-n2cccc2)cc1,59%
21,CCc1ccccc1NC(=O)c1sc2nc3n(c(=O)c2c1C)CCC3,90%
22,COc1ccc(-c2noc(N3CCN(c4cccc(Cl)c4)CC3)n2)cc1OC,73%
